Screening results as filed in PubChem BioAssay.
Sampled rows, rich in hits. Any-hit rate of the full collection: about 3.4%.
SIRT5 inh: sirtuin-5 (human) deacylase inhibition | Q9NXA8 | Purified SirT5, succinyl-peptide AMC, trypsin-coupled fluorescence | inhibition, % at 15 µM | actives 1.1% (n = 330,000) | AID 652115; in the data active means inhibition above about 15%; inconclusive means no clear call, values can overlap the other calls
Target sequence (Q9NXA8 whole entry, looked up): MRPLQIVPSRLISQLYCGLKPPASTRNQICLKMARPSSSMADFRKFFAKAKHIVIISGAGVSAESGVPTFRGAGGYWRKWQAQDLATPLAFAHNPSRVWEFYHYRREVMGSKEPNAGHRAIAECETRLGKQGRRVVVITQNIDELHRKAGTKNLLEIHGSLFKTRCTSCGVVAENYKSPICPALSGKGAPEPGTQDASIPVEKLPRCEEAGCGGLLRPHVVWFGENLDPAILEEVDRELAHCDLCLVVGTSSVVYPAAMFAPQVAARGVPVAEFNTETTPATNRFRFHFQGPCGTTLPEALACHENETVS
PAX8 inh HTS: lowers PAX8-driven luciferase in RMG-I cells; RMG-I TPO-luciferase reporter, SteadyGlo, 24 h; inhibition, % at 12.6 µM; actives 1.2% (n = 360,000);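 active means mean replicate inhibition at least 60% with every replicate also reaching 60%; inconclusive means only one of the two criteria is met; inactive means mean below 60% and not all replicates reaching 60%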;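 further: luciferase light reporting Pax8 driven TPO promoter activity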
PGC1a acetyl inh: modulators of PGC1a acetylation | inhibition, % at 15.6 µM | U2OS PGC1a acetylation, AlphaScreen anti-acetyl-lysine; with virally co-expressed GCN5 acetyltransferase | AID 651687 | actives 0.17% (n = 350,000);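 active means every replicate shows inhibition of at least 40%; inconclusive means mean inhibition at least 40% but some replicate below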
EWS-Fli block: blocks EWS/Fli oncoprotein-driven transcription | actives 0.67% (n = 350,000) | inhibition, % at 12.6 µM | AID 651661 | A673 NR0B1-luciferase reporter, viability-normalised;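 active means mean inhibition of at least 50% after viability correction, with every replicate also passing that limit; inconclusive means mean reaches 50% but only one of two replicates passes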;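 further: firefly luciferase signal divided by Alamar Blue viability fluorescence both relative to DMSO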
Ecoli rRNA inh: inhibits bacterial ribosomal RNA function over humanized ribosomes. E. coli WT GFP vs humanized-ribosome RFP mutants, fluorescence, 24 h; hits give low values; DMSO median 0, no signal -100. GFP signal change (wild-type ribosome), % (concentration not given with the values). actives 1.6% (n = 350,000);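 active means significant combined selectivity score with lowered wild-type GFP, culture density cut under 30%, mutant RFP and density less affected; inactive means any of these conditions unmet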
LGR2 inh: Drosophila LGR2 receptor signaling inhibition; inhibition, % at 9.99 µM; AID 720647; actives 0.35% (n = 380,000); HEK293 LGR2, CRE-luciferase, bursicon-stimulated, 4 h;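 active means drop in luminescence signal, shown as inhibition above about 50% in the replicate tests, limit read from the data, passing the limit was not always enough; inconclusive means probably only some replicates passing the limit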;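 further: agonist challenge used bursicon conditioned medium at about half maximal strength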
Numbers stand for hits; . = inactive; ? = inconclusive; / = no result given.

SMILES	SIRT5 inh	PAX8 inh HTS	PGC1a acetyl inh	EWS-Fli block	Ecoli rRNA inh	LGR2 inh
Cc1noc(NS(=O)(=O)c2ccc(NC(=O)c3cc(=O)c4ccccc4o3)cc2)c1C	.	.	.	.	.	.
CO[C@H]1CN(C)C(=O)c2ccc(NC(=O)c3cnccn3)cc2OC[C@H](C)NC[C@H]1C	.	/	.	.	.	.
Cc1ccccc1Nc1nc(N)nc(COC(=O)c2cccc(S(=O)(=O)N(C)C)c2)n1	.	.	.	.	-17.3	.
O=C1Nc2ccccc2/C1=C/c1ccccc1F	.	.	.	.	-29	.
O=C(c1cccnc1)N1CC2(C1)[C@H](c1ccccc1)[C@@H](CO)N2C(=O)c1cccnc1	.	/	.	.	.	.
CCCN1C[C@@H](C)[C@@H](OC)CN(C)C(=O)c2cc(NC(=O)CC(F)(F)F)ccc2OC[C@@H]1C	/	.	.	.	.	.
COc1ccc([Si](C)(C)[C@H]2[C@H](CCO)O[C@@]3(C(=O)N(Cc4ccc(NC(C)=O)cc4)c4ccccc43)[C@@H]2C)cc1	21	111	.	.	/	/
COc1cccc(-c2ccc([C@@H]3[C@H]4CN(C(=O)C5CCCCC5)CC(=O)N4[C@H]3CO)cc2)c1	.	.	.	.	.	.
CSc1nc(C)c(Cc2c(F)cccc2Cl)c(=O)[nH]1	.	.	.	.	.	.
CN(C)c1cccc(-c2cc(Nc3ccc(C(C)(C)C)cc3)ncn2)c1	/	.	/	.	.	.
O=C(Cc1csc(NC(=O)Nc2cccc(Cl)c2)n1)NCc1cccnc1	.	.	.	.	.	.
Cc1[nH]c2ccccc2c1/C=N/NC(=O)c1ccccc1	.	.	/	.	.	.
N#C/C(=C\c1cccs1)C(=O)c1ccccc1Cl	.	64.4	/	.	.	.
CCOC(=O)C1=NNC(C(=O)c2ccccc2)C1c1ccc(C)cc1 (stereo not given)	.	.	/	.	-26	.
C[C@@H]1CN([C@H](C)CO)C(=O)c2cccc(NC(=O)Nc3ccccc3)c2O[C@@H]1CN(C)Cc1ccccc1	.	.	.	.	.	.
Cc1cccc2cc(CN(CC3CCCO3)S(=O)(=O)c3ccccc3)c(=O)[nH]c12 (stereo not given)	.	.	.	.	-24	.
Cc1ccc(S(=O)(=O)N2[C@@H](c3ccc(F)cc3)C(C(=O)O)=CC[C@H]2c2ccc3c(c2)OCO3)cc1	/	.	/	.	.	.
CC(=O)N1Cc2cc(C(=O)NCC(F)(F)F)nc(-c3cccc(-c4cncnc4)c3)c2[C@H]1CCO	.	.	.	.	.	.
COc1ccc(-c2cc(C3CCN(c4ccc(C(C)=O)cc4[N+](=O)[O-])CC3)[nH]n2)cc1	/	85	/	/	/	/
CCCc1nc2c(=O)n(C)c(=O)nc-2n(C)n1	.	104.1	74.5	.	.	101.8
COc1ccc(C)cc1NC(=O)c1ccc(CN2CCc3ccccc3C2)cc1	.	.	.	.	-24	.
COc1cc(/C=N/NC(=O)c2ccc(-c3ccccc3)cc2)cc(OC)c1OC	/	80	/	/	/	.
Cc1ccc(S(=O)(=O)c2nc(S(=O)(=O)c3ccccc3)sc2N2CCN(C)CC2)cc1	.	88	.	.	.	.
COc1ccc(S(=O)(=O)N(C)C[C@H]2OCCCC[C@@H](C)Oc3ccc(NS(=O)(=O)c4ccc(Cl)cc4)cc3C(=O)N([C@@H](C)CO)C[C@H]2C)cc1	16	69	.	.	.	.
CCC(=O)N1CC2(C1)[C@@H](c1ccc(-c3cccc(OC)c3)cc1)[C@@H](CO)N2C(C)=O	.	.	.	.	.	.
CN(C)CCCN(C(=O)c1cc2cc([N+](=O)[O-])ccc2s1)c1nc2cc3c(cc2s1)OCCO3	.	/	54	52	.	.
CCN(CC)c1ccc(/C=N/NC(=O)c2nnn(-c3nonc3N)c2C(C)C)c(O)c1	.	85	/	/	.	.
O=C1c2ccccc2C(=O)N1CSc1nnc(Nc2ccccc2F)s1	/	78	/	.	.	.
